An excerpt weighted towards active compounds, which were near 1.7% of everything screened.
LDHA block = qHTS assay for inhibitors of human lactate dehydrogenase; L-lactate dehydrogenase A chain (Homo sapiens), P00338; purified LDHA, NADH/diaphorase-resazurin fluorescence; stronger effect = lower value; activity change, % (values are at about 110 or 230 µM); 480,000 tested, 0.15% active; AID 1347041, 2019; in the data active = activity change below about -30%; inconclusive = mostly about -25% to -30%;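 also: plate controls were DMSO wells for no effect and wells without enzyme for full effect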
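Human LDH5 at 2 nM final in Tris HCl pH 7.4 with 0.06 mM NADH and 0.2 mM pyruvate, reacted 5 minutes at room temperature. Remaining NADH coupled via diaphorase/resazurin; resorufin fluorescence read at 0 and 20 minutes, normalized to enzyme-free and DMSO wells.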
IDH1 R132H inh = qHTS for Inhibitors of mutant isocitrate dehydrogenase 1 (IDH1): qHTS. 390,000 tested, 0.093% active. IDH1-R132H enzyme, NADPH consumption, diaphorase/resazurin fluorescence. Isocitrate dehydrogenase [NADP] cytoplasmic (Homo sapiens), O75874. Potency, µM (series often up to 76.6 µM), for inactives: at the top dose activity change, negative = inhibition, hits mostly inhibitors; also: potency is read from the fitted curve at half-maximal effect; % is scaled to controls: 0 for no effect and ±100 for the full control effect; nearly all actives have a fitted effect of over 65% in size
Target sequence (O75874 whole entry R132H, stated change not applied): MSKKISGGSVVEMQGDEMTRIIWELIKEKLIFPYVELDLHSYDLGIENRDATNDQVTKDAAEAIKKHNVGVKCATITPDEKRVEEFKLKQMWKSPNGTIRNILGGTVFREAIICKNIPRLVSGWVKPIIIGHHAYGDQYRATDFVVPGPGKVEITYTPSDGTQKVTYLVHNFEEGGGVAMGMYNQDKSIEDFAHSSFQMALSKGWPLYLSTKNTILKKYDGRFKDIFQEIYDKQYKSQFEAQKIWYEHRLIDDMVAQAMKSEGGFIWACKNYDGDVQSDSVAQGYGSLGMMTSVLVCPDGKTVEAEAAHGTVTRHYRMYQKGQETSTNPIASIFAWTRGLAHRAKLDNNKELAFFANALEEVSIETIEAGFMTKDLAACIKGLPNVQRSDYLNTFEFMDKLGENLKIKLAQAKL
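IDH1-R132H (0.5 ug/mL dispensed) in pH 7.5 Tris buffer was preincubated 30 min with compound, then given a substrate mix of 0.016 mM NADPH and 2 mM alpha-KG for 80 min at room temperature; remaining NADPH was read by diaphorase/resazurin fluorescence.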
GLP-1R agonist = qHTS of GLP-1 Receptor Agonists | Potency, µM (highest dose often 45.6 µM), without a hit: at the highest dose activation, most hits filed as activators | 380,000 tested, 0.007% active | AID 624172, 2012 | HEK293 GLP-1R CRE-luciferase, luminescence, 4-6 h; cells express a hypersensitive GLP-1R form; also: potency is read from the fitted curve at half-maximal effect; % of control where 0% means no effect
PTHR1 ag = qHTS for PTHR1 Agonists: Primary Screen | Parathyroid hormone/parathyroid hormone-related peptide receptor (Homo sapiens), Q03431 | HEK293 GP2 PTHR1 cells, GloSensor cAMP luminescence, 1 h | Potency, µM (titrated, usually from 115 µM), for inactives: at the top dose activation, usual class: activators | 410,000 tested, 0.075% active | AID 743266, 2014; also: potency is read from the fitted curve at half-maximal effect; nearly all actives have a fitted effect of over 55% in size
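HEK-293-derived GP2 cells expressing PTHR1 and a GloSensor cAMP reporter, 3,000/well, plated overnight, given luciferin plus IBMX (each 0.5 mM as added) for 1 h at 37 °C, then compound for 1 h at 37 °C. Luminescence was read after 15 min at room temperature.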
GLP-1R inv ag = qHTS of GLP-1 Receptor Inverse Agonists (Inhibition Mode); Glucagon-like peptide 1 receptor (Homo sapiens), P43220; HEK293 GLP-1R CRE-luciferase, luminescence, 24 h; GLP-1R form is constitutively active; Potency, µM (highest dose often 38.3 µM), without a hit: top-dose activity change, negative = inhibition, hits mostly inhibitors; 410,000 tested, 1.6% active; AID 624417, 2012; also: potency is read from the fitted curve at half-maximal effect; % is scaled to controls: 0 for no effect and ±100 for the full control effect; nearly all actives have a fitted effect of over 55% in size
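Readout was luciferase luminescence, measured 12 min after detection reagent at room temperature. Beforehand, GLP-1R reporter HEK293 cells had sat 12 h, then received compounds for 24 hr at 37 deg C.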
HEK293 tox = qHTS of GLP-1 Receptor Inverse Agonists: Cytotox Screen; HEK293 cAMP-luciferase reporter cells, luminescence, 24 h; Potency, µM (highest dose often 38.3 µM), without a hit: at the highest dose activity change, negative = inhibition, hits mostly inhibitors; 410,000 tested, 0.13% active; AID 624418, 2012;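 also: loss of luciferase light is scored as toxicity; potency is read from the fitted curve at half-maximal effect; % is scaled to controls: 0 for no effect and ±100 for the full control effect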
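MLSMR compounds, 24 hr on cells at 37 deg C/5% CO2; luminescence after luciferase reagent (12 min RT). Inhibition counted as the undesired cytotoxic outcome.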
Numbers without * were called inactive; [ ] = dose if it differs, or a comment. Unless noted, calls follow the shape of the dose curve; as a rule, active = well fitted curve in the direction sought with a large enough effect; inconclusive = small, poorly fitted or top-dose-only effect, or another doubt; inactive = no such curve, though single readings can be large; an effect the other way counts as inactive or inconclusive.

COc1cc(/C=C/C(=O)c2ccc(C)cc2OC)ccc1OC(F)F was read as LDHA block 4.
For O=C(/C=C/c1ccc(OCc2cccc(Cl)c2)cc1)N1CCOCC1 the results were LDHA block -1, IDH1 R132H inh 6%, GLP-1R agonist 3%, PTHR1 ag -21%, GLP-1R inv ag 6.3µM* and HEK293 tox -12%.
`COCCn1c(SC(C)C(=O)c2cccc(Cl)c2)nnc1-c1ccc(Cl)cc1` (stereo unspecified) gave LDHA block 4.
CN1CCN(c2ccc3sc(-n4ccc5ccccc54)nc3c2)CC1 was read as LDHA block -5, IDH1 R132H inh -4%, GLP-1R agonist 11%, PTHR1 ag -47%, GLP-1R inv ag 6.3µM* and HEK293 tox 3%.
Screening Cc1ccc2c(Sc3ccc(Cl)cc3)c(C(=O)N3CCC(C)CC3)[nH]c2c1 returned LDHA block 6, IDH1 R132H inh 27%, PTHR1 ag -43%, GLP-1R inv ag 10µM* and HEK293 tox -10%.
COc1cccc(NC(=O)CSc2nnc(-c3ccoc3C)n2-c2ccccc2)c1 was read as LDHA block 2, IDH1 R132H inh 2%, GLP-1R agonist 4%, PTHR1 ag -5%[57.5 µM], GLP-1R inv ag 11µM* and HEK293 tox 2%.
`O=C(Nc1ccc(Cl)c(Cl)c1)Nc1nccs1` gave LDHA block -8, IDH1 R132H inh 8%, GLP-1R agonist -5%, PTHR1 ag -33%, GLP-1R inv ag 3.2µM* and HEK293 tox 4%.
Cc1ccc(-c2onc(C)c2C)cc1S(=O)(=O)N1CCOc2ccccc21 was read as LDHA block -2, IDH1 R132H inh -5%, GLP-1R agonist 13%, PTHR1 ag -35%, GLP-1R inv ag inconclusive and HEK293 tox 24%.
Screening Cc1cc(NC(=O)CSc2nc3c(sc4ccccc43)c(=O)n2CCc2ccccc2)n[nH]1 returned LDHA block -15, IDH1 R132H inh -1%, GLP-1R agonist -10%, PTHR1 ag inactive, GLP-1R inv ag 8% and HEK293 tox 6%.
For CCCCCCCCN1C(=O)[C@H](CC(=O)NCCCCc2ccccc2)C[C@@]2(C(=O)OCC)CCCC=C12 the results were LDHA block 1, GLP-1R agonist 0%, PTHR1 ag inactive, GLP-1R inv ag 7.1µM* and HEK293 tox -3%.
For Cc1cc2c(cc1S(=O)(=O)Nc1cccc(Cl)c1C)OCCN2C the results were LDHA block 1, IDH1 R132H inh -10%, PTHR1 ag -9%, GLP-1R inv ag 10µM* and HEK293 tox -1%.
For COc1ccc(CN2CCN(Cc3ccc(Br)cc3)CC2)c(OC)c1OC the results were LDHA block -30*, IDH1 R132H inh 5%, GLP-1R agonist -3%, PTHR1 ag -72%, GLP-1R inv ag inconclusive and HEK293 tox 3%.
CC(=O)c1c(C)[nH]c(C(=O)Nc2ccc(C)cn2)c1C was read as LDHA block 0, IDH1 R132H inh 6%, GLP-1R agonist -13%, PTHR1 ag -15%[57.5 µM], GLP-1R inv ag 5.6µM* and HEK293 tox -7%.
`Cc1oc2cc(OCC(=O)NCCCOC(C)C)ccc2c(=O)c1-c1ccc(Cl)cc1` gave LDHA block -4.
Screening N=c1c(S(=O)(=O)c2ccccc2)cc2c(=O)n3ccccc3nc2n1C1CCCCC1 returned LDHA block 0, IDH1 R132H inh 7%, GLP-1R agonist 23%, PTHR1 ag -24%, GLP-1R inv ag 10µM* and HEK293 tox 0%.
`CN(C)c1cccc(N(C)C)c1CNC(=O)NC(=O)c1c(F)cccc1F` gave LDHA block 3, IDH1 R132H inh 15%, GLP-1R agonist -4%, PTHR1 ag inactive, GLP-1R inv ag 10µM* and HEK293 tox 2%.
`COc1ccc(OCCn2cc(S(=O)(=O)N3CCCC3)ccc2=O)cc1` gave LDHA block 9.
Screening O=C(N/N=C/c1ccccc1F)c1ccccc1OCc1ccccc1 returned LDHA block 1, IDH1 R132H inh 4%, GLP-1R agonist 21%, PTHR1 ag -18%, GLP-1R inv ag 7.9µM* and HEK293 tox 1%.
Cc1ccc(NS(=O)(=O)c2cccc(C(=O)OCC(=O)NCc3ccco3)c2)c(C)c1 was read as LDHA block -5.
CC(C)NC(=S)NC(=O)c1ccc(-c2ccccc2)cc1 was read as LDHA block -6, IDH1 R132H inh 1%, GLP-1R agonist -4%, PTHR1 ag -52%, GLP-1R inv ag 10µM* and HEK293 tox inconclusive.
O=C(O)c1cccc(CSc2ccc3c(c2)OCCO3)c1 was read as LDHA block 2.
For CC(=O)Nc1ccc(NC(=O)CN2N=C(c3ccccc3)c3cc(Cl)ccc3S2(=O)=O)cc1 the results were LDHA block -6.
Screening COc1ccc(OC)c(S(=O)(=O)N2CCC(C(=O)Nc3cccc(C(F)(F)F)c3)CC2)c1 returned LDHA block 5, IDH1 R132H inh 2%, GLP-1R agonist -13%, PTHR1 ag -15%, GLP-1R inv ag 10µM* and HEK293 tox inconclusive.
`Cc1cccc(N2CCN(C(=S)c3ccc4c(c3)OCO4)CC2)c1` gave LDHA block -4, IDH1 R132H inh 1%, GLP-1R agonist 8%, PTHR1 ag -15%, GLP-1R inv ag 11µM* and HEK293 tox inconclusive.
